An excerpt weighted towards active compounds, which were near 5.9% of everything screened.
AHR act – activates the human aryl hydrocarbon receptor; P35869; 2.5% of 320,000 active; activation, % at 5 µM; AHR-responsive luciferase reporter cells, luminescence; in the data active = activation above about 47%;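 note: 0% = vehicle wells and 100% = reference agonist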
Target sequence (P35869 whole entry, looked up): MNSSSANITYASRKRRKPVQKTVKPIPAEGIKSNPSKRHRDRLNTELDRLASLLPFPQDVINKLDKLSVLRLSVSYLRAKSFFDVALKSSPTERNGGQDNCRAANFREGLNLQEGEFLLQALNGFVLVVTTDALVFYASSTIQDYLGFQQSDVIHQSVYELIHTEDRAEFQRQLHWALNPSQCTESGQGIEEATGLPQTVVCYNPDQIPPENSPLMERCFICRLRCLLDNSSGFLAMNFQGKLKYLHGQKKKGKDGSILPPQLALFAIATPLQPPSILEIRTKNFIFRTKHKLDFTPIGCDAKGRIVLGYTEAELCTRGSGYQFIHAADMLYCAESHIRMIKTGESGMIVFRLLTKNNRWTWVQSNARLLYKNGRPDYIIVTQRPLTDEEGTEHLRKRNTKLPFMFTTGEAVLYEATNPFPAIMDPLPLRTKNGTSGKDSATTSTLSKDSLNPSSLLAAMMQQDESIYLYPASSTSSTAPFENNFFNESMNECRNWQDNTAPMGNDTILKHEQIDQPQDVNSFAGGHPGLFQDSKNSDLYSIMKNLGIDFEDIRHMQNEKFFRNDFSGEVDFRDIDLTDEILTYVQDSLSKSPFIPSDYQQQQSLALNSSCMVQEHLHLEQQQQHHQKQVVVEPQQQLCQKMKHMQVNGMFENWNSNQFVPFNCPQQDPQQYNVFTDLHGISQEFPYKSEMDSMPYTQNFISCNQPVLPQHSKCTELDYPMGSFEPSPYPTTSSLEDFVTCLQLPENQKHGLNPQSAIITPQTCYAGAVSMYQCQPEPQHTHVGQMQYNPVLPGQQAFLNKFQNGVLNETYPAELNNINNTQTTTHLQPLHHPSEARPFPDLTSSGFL
NR0B1 inh – inhibitors of human orphan nuclear receptor DAX1 (NR0B1) | HEK293 Gal4-DAX1 luciferase reporter, luminescence | AID 504766 | 0.99% of 340,000 active | inhibition, % at 6.75 µM;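 active = inhibition above the mean over all tested compounds plus 3 SD, cut at about 4.2% in these data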;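 note: 0% = DAX1-transfected cells with DMSO and 100% = empty-vector control cells with DMSO; inhibition shows as a rise in luminescence from relieved DAX1 repression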
FXN GAA850 act – increases GAA850 frataxin promoter reporter activity. HEK293 lucGAA850 FXN promoter luciferase reporter, 24 h; percent of 10 µM SAHA response. 0.56% of 360,000 active. activation, % at 6 µM;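 active = activation above the average of all compounds screened plus 3 SD, cutoff fixed separately per campaign, cut at about 7.5% in these data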;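 note: 0% = DMSO wells and 100% = 10 µM SAHA wells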
HSF-1 act – increases HSF-1 driven luciferase reporter signal. NIH3T3-HGL HSF-1 luciferase reporter, MG132, 8 h; 100% = twice DMSO control signal. AID 504408. 1.7% of 300,000 active. activation, % at 9 µM;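 active = mean replicate activation of at least 50% with a set share of replicates each reaching 50%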;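 note: 0% = median of the neutral control wells and 100% = twice that signal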
HSP90 inh – HSP90 refolding inhibition in rabbit reticulocyte lysate. inhibition, % at 5.6 µM. 0.91% of 290,000 active. luciferase refolding luminescence, 3 h;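 active = inhibition above the screen-wide mean plus 3 SD, computed separately per campaign, cut at about 16% in these data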;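 note: 0% = DMSO wells and 100% = 60 µM geldanamycin wells; inhibitors lower the luminescence because luciferase stays unfolded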
HSF1 inhib – HSF1 inhibition; activity change, negative = inhibition, % at 7.5 µM (by protocol); NIH3T3-HGL HSE-luciferase, MG132-induced, luminescence 8 h; hits give low values; AID 2098; 0.77% of 300,000 active;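 active = more than half of replicate wells show activity change below -50%, luminescence cut by over half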;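 note: luciferase reports HSF-1 transcriptional activity via heat shock element; 0% = median of DMSO wells and -100% = zero luminescence signal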
* marks the source's active call; other numbers are inactive results; . = not tested or not shown.

SMILES | AHR act | NR0B1 inh | FXN GAA850 act | HSF-1 act | HSP90 inh | HSF1 inhib
Cc1cc(C)cc(N(CC(=O)Nc2ccc(Br)cc2)S(=O)(=O)c2c(C)[nH]c(=O)[nH]c2=O)c1 | 1 | 0 | 2 | -71 | -1 | -63*
COC(=O)c1ccc(OC)c(OC2CCCC2)c1 | 1 | 6.3* | -1 | 4 | 4 | -2
COc1ccc(N/C(N)=N/c2nc(C)cc(C)n2)c(OC)c1 | 63* | 0 | 2 | 0 | 4 | 1
CCN1C(=O)[C@H]2[C@@H](c3ccc(C)cc3)N3C(=O)N(c4ccc(C)cc4)C(=O)[C@@]3(Cc3ccccc3)[C@H]2C1=O | 3 | 1 | -7 | -3 | -4 | -2
C/C(=N/NC(=O)c1ccccn1)c1c[nH]c2ccccc12 | 18 | 5.8* | 2 | 26 | 16 | 4
O=C(CSc1nnc2ccc(-c3cccnc3)nn12)Nc1ccc(F)cc1F | 79* | 1 | 3 | 9 | 0 | 1
Cc1cccnc1Nc1nc(-c2ccc(O)cc2)cs1 | 5 | 2 | 5 | 14 | 1 | -5
O=C(OCCOc1ccccc1F)c1cccc(S(=O)(=O)N2CCOCC2)c1 | 0 | 0 | 0 | . | . | .
CCc1nc2c(OCCC3CCCCC3)cccn2c1N(C)C(=O)c1cccs1 | . | . | -1 | . | . | .
CCC(C)(C)NC(=O)COc1ccc(OCc2ccccc2)cc1 | 0 | -1 | 2 | 10 | -3 | -1
Cc1cccc(NC(=O)c2ccc3c(c2)OCCO3)n1 | 10 | 0 | 2 | 28 | 9 | 16
COCCNC(=O)c1cnn2c(C(F)F)cc(-c3ccc(C)cc3)nc12 | 3 | 0 | 2 | -8 | 2 | -9
C/C(=N\NC(=S)Nc1cccc(C)c1)c1cc2ccccc2o1 | 49* | -1 | 3 | 6 | -4 | -2
CCCCc1cc(=O)oc2cc(OCC(=O)NCC3CCC(C(=O)O)CC3)ccc12 (stereo unspecified) | 0 | 3 | 0 | -1 | 0 | -3
Cc1ccccc1CSCCNC(=O)COc1ccc(Cl)cc1 | -1 | 6.6* | -1 | 4 | 6 | 3
O=C(/C=C/c1ccc(Cl)cc1Cl)NC(=S)Nc1ccccn1 | 32 | 4 | 3 | 5 | 0 | 10
COc1ccc(C)cc1N(CC(=O)N1CCCC1)S(C)(=O)=O | 1 | 1 | 1 | 0 | -3 | -8
CC(C)(C)c1ccc(/C=C(\C#N)C(=O)Nc2ccccn2)cc1 | 4 | -1 | 1 | -69 | -3 | -59*
O=C(/C=C/c1cccc2ccccc12)c1ccncc1 | 8 | -3 | -1 | 23 | -1 | 0
CC(O/N=C\c1ccccc1O)C(=O)Nc1ccccc1C(=O)N1CCOCC1 (stereo unspecified) | -3 | 1 | -1 | -69 | 2 | -58*
Cc1ccc(C)c(S(=O)(=O)N2CCCC2CNC(=O)C(=O)NCCN2CCOCC2)c1 (stereo unspecified) | -4 | -2 | 0 | -1 | . | -4
Cc1cccc(-c2cccc(NC(=O)C3CCCN(C(=O)c4ocnc4C)C3)c2)c1 (stereo unspecified) | 15 | 0 | 2 | 41 | 3 | 16
COC(=O)C1=C(CS(=O)(=O)c2ccc(Cl)cc2)NC(=O)NC1c1ccc(O)cc1 (stereo unspecified) | 1 | 0 | 0 | 2 | -6 | -2
CCOc1[nH]n(-c2ccccc2)c(=O)c1C=NCc1cccnc1 | 59* | -1 | 3 | 6 | 2 | -4
CCOc1ccc(-c2nnc(SCc3nc4ccccc4[nH]3)n2N)cc1 | 5 | -2 | 0 | 63* | -3 | 46
SMILES | AHR act | NR0B1 inh | FXN GAA850 act | HSF-1 act | HSP90 inh | HSF1 inhib
O=C(CSc1nc(-c2ccco2)cc(C(F)(F)F)n1)NCCN1CCOCC1 | 0 | 6.0* | 1 | -3 | 3 | -5
CC1=C/C(=C(\c2cc(C)c(O)c(Br)c2)c2ccccc2S(=O)(=O)O)C=C(Br)C1=O | -3 | -3 | -1 | -21 | 9 | -14
Cc1cc(C(=O)NCCC2=CCCCC2)ccc1[N+](=O)[O-] | 2 | . | 8 | 58* | 2 | 39
COc1ccc(/C=C2\C(=N)N3N=C(CC(=O)N4CCCCC4)SC3=NC2=O)cc1 | 1 | 0 | -1 | -15 | 0 | -7
COc1ccc2c(=O)c3c(=O)n(-c4ccc(C)cc4)c(-c4ccccc4)nc3oc2c1 | 1 | . | . | -14 | 0 | -8
Cc1ccc(OCC(=O)Nc2ccc(N3CCN(S(C)(=O)=O)CC3)cc2)cc1C | -2 | 0 | 2 | 61* | -3 | 35
CC(OC(=O)c1ccc(=O)n(Cc2ccccc2)n1)C(=O)Nc1cccc(Cl)c1 (stereo unspecified) | -1 | 3 | 0 | -18 | . | 0
O=C(NNC(=S)Nc1ccccc1)c1ccc(O)cc1 | 9 | 6.0* | 4 | 57* | -1 | 33
COc1ccc(OCCC(=O)Nc2cc(C)on2)cc1 | 1 | 0 | -1 | -9 | -4 | -8
O=S1c2ccccc2Sc2ccccc21 | . | 0 | -1 | . | . | .
COc1ccc(C(CNC(=O)Nc2cccc(C)c2)N2CCN(C)CC2)cc1 (stereo unspecified) | 9 | 1 | 1 | -3 | 4 | 1
Oc1ccc(C=NNc2nc3ccccc3s2)c(O)c1 | . | 3 | 0 | . | . | .
O=c1ccnc2n1COCS2 | -1 | 6.1* | 0 | 8 | 3 | -3
Cc1cc2cc3c(cc2nc1SCC(=O)Nc1nc(C)c(C)s1)OCO3 | 92* | -1 | 2 | 7 | 0 | -2
C=C1CCC[C@]2(C)C[C@H]3OC(=O)C(CN(Cc4ccc(OC)c(OC)c4)CC(C)O)[C@H]3CC12 (stereo partly specified) | 2 | -1 | -2 | 45 | 7 | 36
S=C(NCc1ccccc1Cl)Nc1ccccc1Cl | 4 | 7.4* | -1 | . | 5 | .
CCc1nnc(NC(=O)Cc2ccc(S(=O)(=O)N3CCCCC3)cc2)s1 | 2 | 1 | 2 | . | . | .
CCOc1ccccc1NC(=O)NC(C)c1ccc2c(c1)OCO2 (stereo unspecified) | 58* | 2 | -1 | 12 | 3 | 10
CCNC(=O)C1CCCN(C(=O)c2ccc3c(c2)OCO3)CC1 (stereo unspecified) | . | . | 0 | . | . | .
CC(=O)c1ccc(NC(=O)CCCN2C(=O)/C(=C/C(C)=C/c3ccccc3)SC2=S)cc1 | 1 | 0 | -2 | 70* | -3 | 37
COC(=O)c1cc(Br)c(=O)n(CCc2ccc(F)cc2)c1 | 56* | 1 | 0 | 5 | 2 | 11
Cc1nc2nc(SCC(=O)c3cccc([N+](=O)[O-])c3)[nH]c2cc1Br | 57* | 0 | 6 | 43 | 2 | 42
O=C(Nc1ccccc1N1CCOCC1)c1cccc([N+](=O)[O-])c1 | 67* | -1 | 1 | 7 | 0 | 6
Cc1ccc(NC(=O)c2cc(N3C(=O)C=CC3=O)ccc2Cl)cc1C | 5 | -1 | 4 | 60* | -2 | 44
Cc1cc(C)cc(NC2=NC3(CCCCC3)N=C(N)N2)c1 | 56* | 0 | 0 | -4 | -3 | -6
